“And” between values parts separate entries of the source, which are not always exact repeats. Equal values may be shown once. Values without a mark were called inactive. Results filed as inconclusive are left out. Entries that show only a call come without a potency. The source made the active and inactive calls. Unless noted, calls follow the shape of the dose curve; as a rule, active = well fitted curve in the direction sought with a large enough effect; inconclusive = small, poorly fitted or top-dose-only effect, or another doubt; inactive = no such curve, though single readings can be large; an effect the other way counts as inactive or inconclusive.
What was measured:
[1] = Cell Viability - Jurkat (AID 426;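 active = dose-dependent loss of cell ATP signal giving a full or clear fitted curve, ranked by lower potency value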;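 also: potency is read from the fitted curve at half-maximal effect; cells exposed to compound for 40 hours at 37 °C before ATP read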); conditions: qHTS
In short: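 Luminescent ATP read-out (CellTiter-Glo, 20 min at room temperature) after 40 hr compound exposure at 37 °C of Jurkat E6-1 cells, 5000/well. Decreased ATP taken as cytotoxicity; AC50 from standard Hill equation.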

[2] = Cellular Toxicity (caspase-3) Jurkat (AID 655); conditions: Jurkat caspase-3 activation, luminescence; caspase-3 activation: at 92.2 µM (top of the series), DMSO = 0%, tamoxifen = 100%;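 also: cells exposed to compound for 16 h at 37 °C before reading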
In short: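 Luminescent Caspase-Glo 3/7 read-out (20 min, room temperature) after 16 h compound treatment at 37 C of 5000 Jurkat cells per well. AC50 derived by Hill-equation fitting, scaled between DMSO basal and 100 uM tamoxifen stimulation.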

[3] = Cell Viability - LYMP2-003 (AID 965);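 also: cells exposed to compounds for 24 h before reading; nearly all actives have a fitted effect of over 50% in size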; also: potency is read from the fitted curve at half-maximal effect
In short: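 CellTiter-Glo luminescence quantified ATP loss after 24 h compound treatment of LYMP2-003 lymphoblastoid cells at 37 C. Titration series were fitted with the standard Hill equation to give AC50.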

[4] = Cell Viability - LYMP2-013 (AID 970); also: nearly all actives have a fitted effect of over 55% in size; also: potency is read from the fitted curve at half-maximal effect
In short: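 CellTiter-Glo luminescence (cellular ATP) read after 30 min at RT. Cells: human lymphoblastoid line, 2500/well, 24 hr compound exposure at 37 C. Tetraoctylammonium bromide positive control; AC50 via standard Hill fit of qHTS titrations.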

[5] = Cell Viability - LYMP2-008 (AID 980); also: nearly all actives have a fitted effect of over 60% in size; also: potency is read from the fitted curve at half-maximal effect
In short: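 Luminescent ATP read-out (CellTiter-Glo, 30 min RT) after 24 hr compound exposure at 37 C of human lymphoblastoid cells in complete medium. Decrease in ATP taken as cytotoxicity; AC50 derived by standard Hill fit of qHTS concentration-response data.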

[6] = Cell Viability - LYMP2-024 (AID 988); also: nearly all actives have a fitted effect of over 60% in size; also: potency is read from the fitted curve at half-maximal effect
In short: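 ATP-based luminescence (CellTiter-Glo, 30 min RT) after 24 h compound exposure at 37 C of 2500 lymphoblastoid cells/well; decrease in ATP taken as cytotoxicity. qHTS concentration-response fitted to standard Hill equation for AC50.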

[7] = Cell Viability - HUV-EC-C (AID 542);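 also: cells exposed to compound for 40 hours; nearly all actives have a fitted effect of over 35% in size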
In short: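 Luminescent ATP read-out (CellTiter-Glo, 20 min room temperature) after 40 hr compound treatment of HUV-EC-C cells at 37 °C. Concentration-response data fitted with the standard Hill equation to give AC50; tamoxifen and doxorubicin served as positive controls.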

[8] = MultiTox-Fluor Cytotoxicity Assay - LYMP1-001 - Dead Cells (AID 946)
In short: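 LYMP1-001 lymphoblastoid cells (2500/well) treated 16 h at 37 C. Dead-cell protease cleavage of bis-AAF-R110 read at Ex/Em 485/520. Normalized to DMSO and 15 uM tetraoctylammonium bromide; AC50 from Hill fits.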

[9] = MultiTox-Fluor Cytotoxicity Assay - LYMP1-001 - Live Cells (AID 947)
[10] = Cell Viability - LYMP1-002 - Assay at 16 hr (AID 948)
In short: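 ATP luminescence (CellTiter-Glo) was measured after 16 hr compound exposure at 37 C of 2500 lymphoblastoid LYMP1-002 cells per well. Concentration-response curves were fitted with the Hill equation to give AC50.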

[11] = MultiTox-Fluor Cytotoxicity Assay - LYMP1-003 - Dead Cells (AID 961); also: nearly all actives have a fitted effect of over 70% in size
In short: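 LYMP1-003 human lymphoblastoid cells (2500/well) exposed to compound 16 h at 37 C in complete medium; dead-cell protease read with bis-AAF-R110 fluorescence (Ex/Em 485/520) after 60 min at room temperature. Normalized to DMSO and 15 uM tetraoctylammonium bromide; AC50 from Hill fit.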

[12] = Cell Viability - LYMP2-009 (AID 968); also: nearly all actives have a fitted effect of over 55% in size; also: potency is read from the fitted curve at half-maximal effect
[13] = Cell Viability - LYMP2-002 (AID 977); also: potency is read from the fitted curve at half-maximal effect
In short: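 In this qHTS viability screen, 2500 human lymphoblastoid cells per well receive compound for 24 hr at 37 C, and luciferase-based ATP luminescence gives the viability signal. Tetraoctylammonium bromide serves as positive control.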

[14] = target: Tumor necrosis factor (Homo sapiens) (UniProt P01375); assay: qHTS assay to identify small molecules that stimulate Tumor Necrosis Factor-alpha (TNF-alpha) secretion (AID 651757; active = well fitted curve in the direction sought with a large enough effect in the signal ratio; the % refers to the signal ratio)
In short: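 THP-1 cells, 3000/well; compound 17 hrs, 37 C; add cryptate/XL665 anti-TNF-alpha antibody pair; 3 hr RT; TR-FRET (HTRF) read of secreted TNF-alpha. Quantitative HTS format.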

[15] = qHTS assay for small molecule agonists of the antioxidant response element (ARE) signaling pathway measured by Nrf2-dependant transcriptional activity (AID 720636; active = well fitted curve in the direction sought with a large enough effect in the repeat runs; an effect the other way counts as inactive or inconclusive;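 also: HepG2 cells with an ARE-driven luciferase reporter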)
In short: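 In HepG2 cells engineered with an Nrf2-responsive luciferase gene, ARE induction was quantified as luminescence after 16 hr compound treatment at 37 C.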

[16] = qHTS assay for small molecule activators of the human pregnane X receptor (PXR) signaling pathway (AID 720659; call rule not given here)
[17] = Cell Viability - LYMP2-005 (AID 967); also: potency is read from the fitted curve at half-maximal effect
In short: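 LYMP2-005 human lymphoblastoid cells (2500/well) were treated with compounds for 24 h at 37 C. Intracellular ATP was then measured by CellTiter-Glo luminescence after 30 min at room temperature. AC50 values came from Hill-equation fits of qHTS concentration-response data.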

[18] = Cell Viability - LYMP2-011 (AID 969);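 also: cells exposed to compound for 24 hours; nearly all actives have a fitted effect of over 60% in size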; also: potency is read from the fitted curve at half-maximal effect
In short: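 Luminescent ATP read-out (CellTiter-Glo, 30 min RT) after 24 hr compound exposure at 37 C in human lymphoblastoid cells, 2500 cells/well. Decreasing ATP indicates cytotoxicity; AC50 from standard Hill fit.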

[19] = Cell Viability - LYMP2-026 (AID 989); also: nearly all actives have a fitted effect of over 50% in size
In short: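 qHTS cytotoxicity: 2500 cells/well, 5 hr 37 C, compound 24 hr 37 C, CellTiter-Glo 30 min RT, luminescence. Tetraoctylammonium bromide positive control. AC50 via standard Hill fit.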

[20] = target: Nuclear receptor subfamily 1 group I member 2 (Rattus norvegicus) (UniProt Q9R1A7); assay: qHTS assay for small molecule activators of the rat pregnane X receptor (rPXR) signaling pathway (AID 651751; call rule not given here); conditions: rPXR reporter cells, luciferase (One-Glo), 24 h
Nuclear receptor subfamily 1 group I member 2 (Rattus norvegicus), sequence (Q9R1A7 whole entry, looked up): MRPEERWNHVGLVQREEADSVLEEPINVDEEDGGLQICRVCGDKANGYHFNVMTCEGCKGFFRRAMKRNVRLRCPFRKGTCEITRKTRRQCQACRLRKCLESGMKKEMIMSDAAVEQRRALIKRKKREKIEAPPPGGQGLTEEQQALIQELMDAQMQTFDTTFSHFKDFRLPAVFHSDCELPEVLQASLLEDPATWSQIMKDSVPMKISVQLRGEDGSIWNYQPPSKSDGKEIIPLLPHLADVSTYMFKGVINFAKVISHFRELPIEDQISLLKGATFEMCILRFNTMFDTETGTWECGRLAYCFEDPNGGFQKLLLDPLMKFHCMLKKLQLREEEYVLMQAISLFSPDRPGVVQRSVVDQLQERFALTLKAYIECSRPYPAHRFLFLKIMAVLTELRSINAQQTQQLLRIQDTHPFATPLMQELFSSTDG

Tumor necrosis factor (Homo sapiens), sequence (P01375 whole entry, looked up): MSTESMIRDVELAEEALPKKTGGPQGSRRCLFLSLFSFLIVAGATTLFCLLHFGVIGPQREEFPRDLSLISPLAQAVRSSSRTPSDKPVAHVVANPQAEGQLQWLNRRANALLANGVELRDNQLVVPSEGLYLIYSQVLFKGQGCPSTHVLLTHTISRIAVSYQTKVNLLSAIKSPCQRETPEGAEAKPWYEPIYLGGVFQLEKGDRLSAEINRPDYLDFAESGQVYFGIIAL

| SMILES | Potency [1] | caspase-3 activation [2] [%] | Potency [3] | Potency [4] | Potency [5] | Potency [6] | Potency [7] | outcome [8] | outcome [9] | outcome [10] | Potency [11] | Potency [12] | Potency [13] | outcome [14] | Potency [15] | outcome [16] | Potency [17] | Potency [18] | Potency [19] | max response [20] |
| --- | --- | --- | --- | --- | --- | --- | --- | --- | --- | --- | --- | --- | --- | --- | --- | --- | --- | --- | --- | --- |
| CN(C)c1ccc(N)cc1 | 72.8 µM (active) | -4.87 | 50.1 µM (active) | 79.4 µM (active) | 50.1 µM (active) | 50.1 µM (active) | – | – | – | – | – | – | – | – | – | – | – | – | – | – |
| CCN(N=O)C(N)=O | – | – | inactive | – | inactive | inactive | inactive | inactive | inactive | inactive | inactive | inactive | inactive | inactive | inactive | inactive | – | – | – | – |
| N#CCc1ccccc1 | > 92 µM | -0.89 | inactive | inactive | – | inactive | inactive | inactive | inactive | – | – | inactive | – | – | inactive | inactive | inactive | inactive | inactive | 1.21% |
| O=[N+]([O-])c1ccccc1CCl | – | -0.153 | – | – | – | – | – | inactive | inactive | inactive | inactive | – | inactive | inactive | – | inactive | – | – | inactive | 5.58% |
| ClCCCCl | > 92 µM | 2.19 | inactive | inactive | inactive | inactive | inactive | – | inactive | inactive | – | inactive | inactive | inactive | inactive | inactive | inactive | inactive | – | -3.7% |
| C=C(Cl)CSC(=S)N(CC)CC | > 92 µM | 1.37 | – | inactive | – | – | – | inactive | inactive | inactive | inactive | – | inactive | inactive | inactive | inactive | inactive | inactive | inactive | 1.65% |
| Cc1ccc(N)cc1C | > 92 µM | 0.158 | inactive | inactive | – | – | inactive | inactive | inactive | – | – | inactive | inactive | inactive | inactive | inactive | inactive | inactive | inactive | – |
| CN(C)c1ccc(N(C)C)cc1 | – | 1.91 | – | – | – | – | – | – | inactive | inactive | inactive | – | – | – | – | inactive | – | – | – | – |
| CCOC(=O)CBr | > 92 µM | 1.06 | inactive | inactive | – | inactive | inactive | – | inactive | inactive | inactive | – | inactive | inactive | inactive | inactive | inactive | inactive | – | 2.21% |
| CN1CSC(=S)N(C)C1 | 57.6 µM (active) | – | 31.6 µM (active) | 39.8 µM (active) | – | 12.6 µM (active) | inactive | inactive | – | – | inactive | 31.6 µM (active) | 31.6 µM (active) | inactive | inactive | – | 31.6 µM (active) | 39.8 µM (active) | – | -10.5% and -8.21% |
